Reference: PubChem BioAssay (EPA / NIEHS)
Calls of active or inactive are those of the source. Rule for the calls: active = hit-call score of the fitted dose curve at least 0.9, where 1 is the maximum; inactive = score below 0.9.

Legend:
Conditions in all cases: mRNA level, 48 h; actives raise or lower the signal
[1] = read-out: growth arrest and DNA damage 45 (GADD45G), GADD45G (gene 10912); assay: LTEA_HepaRG_GADD45G: Life Technologies and Expression Analysis (LTEA) Assay for growth arrest and DNA damage 45 (GADD45G) using HepaRG (AID 2283499)
In short: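 Gain or loss of GADD45G mRNA, quantified by TaqMan qRT-PCR against three housekeeping genes, is fitted in both directions relative to 0.5% DMSO. Human HepaRG cultures receive test chemical for 48 h at up to 100 uM.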

[2] = read-out: Glutamate-cysteine ligase regulatory (GCLM), GCLM (gene 2730); assay: LTEA_HepaRG_GCLM: Life Technologies and Expression Analysis (LTEA) Assay for Glutamate-cysteine ligase regulatory (GCLM) using HepaRG (AID 2283500)
In short: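 Differentiated human HepaRG cells exposed 48 h in serum-free induction medium to 8-point half-log concentrations (top 100 uM, 0.5% DMSO), in duplicate. GCLM mRNA quantified by qRT-PCR, normalized to ACTB, GAPDH, POLR2A; bidirectional fitting versus DMSO.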

[3] = read-out: Glutathione S-transferase M3 (GSTM3), GSTM3 (gene 2947); assay: LTEA_HepaRG_GSTM3: Life Technologies and Expression Analysis (LTEA) Assay for Glutathione S-transferase M3 (GSTM3) using HepaRG (AID 2283501)
In short: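 HepaRG, plated 48 h, then serum-free induction medium; test chemical 48 h, duplicate; 100 uM top, half-log x8, 0.5% DMSO. Read-out: GSTM3 mRNA (TaqMan qRT-PCR, Fluidigm array). Bidirectional fit vs DMSO.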

[4] = read-out: Heat shock 70 kDa protein 1 (HSPA1A), gene 3303; assay: LTEA_HepaRG_HSPA1A: Life Technologies and Expression Analysis (LTEA) Assay for Heat shock 70 kDa protein 1 (HSPA1A) using HepaRG (AID 2283502)
In short: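 Differentiated human HepaRG cells in serum-free induction medium were exposed in duplicate for 48 h to eight concentrations (top 100 uM, half-log steps, 0.5% DMSO). HSPA1A mRNA was quantified by qRT-PCR, normalized to ACTB, GAPDH and POLR2A, and fitted bidirectionally against DMSO.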

[5] = read-out: Hypoxia-inducible factor 1-alpha (Homo sapiens) (UniProt Q16665); assay: LTEA_HepaRG_HIF1A: Life Technologies and Expression Analysis (LTEA) Assay for Hypoxia-inducible factor 1 (HIF1A) Trancription factor using HepaRG (AID 2283503);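 note: HIF1A transcript by TaqMan qRT-PCR normalized to ACTB GAPDH and POLR2A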
In short: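 HepaRG, 48 h exposure, 8-pt half-log series from 100 uM, 0.5% DMSO vehicle, duplicates. Readout: HIF1A transcript by qRT-PCR (Fluidigm array), housekeeping-normalised. Bidirectional curve fit vs DMSO baseline.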

[6] = read-out: 3-Hydroxy-3-Methylglutaryl-CoA Synthase 2 (HMGCS2), HMGCS2 (gene 3158); assay: LTEA_HepaRG_HMGCS2: Life Technologies and Expression Analysis (LTEA) Assay for 3-Hydroxy-3-Methylglutaryl-CoA Synthase 2 (HMGCS2) using HepaRG (AID 2283504)
In short: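 HepaRG, plated 48 h then switched to serum-free induction media; cmpd 8-pt, max 100 uM, 1/2-log, 0.5% DMSO, n=2, 48 h. HMGCS2 mRNA by Fluidigm TaqMan qRT-PCR, ACTB/GAPDH/POLR2A norm; bidirectional fit vs DMSO.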

HGF (gene 3082) = assay: LTEA_HepaRG_HGF: Life Technologies and Expression Analysis (LTEA) Assay for Hepatocyte Growth Facto (HGF) using HepaRG (AID 2283505)
In short: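 Read-out is HGF transcript level by qRT-PCR, normalized to three housekeeping genes, fitted bidirectionally against 0.5% DMSO vehicle. Human HepaRG cells received test chemicals for 48 h at up to 100 uM.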

[7] = read-out: Insulin Like Growth Factor 1 (IGF1), IGF1 (gene 3479); assay: LTEA_HepaRG_IGF1: Life Technologies and Expression Analysis (LTEA) Assay for Insulin Like Growth Factor 1 (IGF1) using HepaRG (AID 2283506)
In short: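 Differentiated human HepaRG cells were dosed for 48 h in serum-free induction medium with 0.5% DMSO, eight half-log concentrations up to 100 uM, in duplicate. IGF1 mRNA was quantified by qRT-PCR normalized to ACTB, GAPDH, POLR2A; bidirectional fitting versus DMSO.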

[8] = read-out: Interleukin 6 (IL6), IL6 (gene 3569); assay: LTEA_HepaRG_IL6: Life Technologies and Expression Analysis (LTEA) Assay for Interleukin 6 (IL6) using HepaRG (AID 2283509)
In short: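 HepaRG cells exposed in duplicate for 48 h to eight half-log concentrations, top 100 uM, in 0.5% DMSO serum-free induction medium. mRNA measured by qRT-PCR, normalized to ACTB, GAPDH and POLR2A. Bidirectional fit versus DMSO.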

[9] = read-out: Interleukin 6 Receptor (IL6R), IL6R (gene 3570); assay: LTEA_HepaRG_IL6R: Life Technologies and Expression Analysis (LTEA) Assay for Interleukin 6 Receptor (IL6R) using HepaRG (AID 2283510);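 for AC50: TaqMan qRT-PCR signal normalized to ACTB GAPDH and POLR2A housekeeping genes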
In short: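 Differentiated human HepaRG cells, plated 48 h then switched to serum-free induction medium, were dosed in duplicate for 48 h at eight half-log concentrations up to 100 uM in 0.5% DMSO. IL6R mRNA quantified by qRT-PCR, normalized to ACTB/GAPDH/POLR2A; bidirectional fit versus DMSO.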

[10] = read-out: Potassium channel subfamily K member 1 (KCNK1), KCNK1 (gene 3775); assay: LTEA_HepaRG_KCNK1: Life Technologies and Expression Analysis (LTEA) Assay for Potassium channel subfamily K member 1 (KCNK1) using HepaRG (AID 2283511)
In short: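 Differentiated HepaRG cells, 48 h exposure in serum-free induction medium with 0.5% DMSO; 8 concentrations, half-log from 100 uM, duplicate. KCNK1 mRNA by qRT-PCR, normalized to ACTB, GAPDH, POLR2A; bidirectional fit vs DMSO.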

[11] = read-out: Keratin 19 (KRT19), KRT19 (gene 3880); assay: LTEA_HepaRG_KRT19: Life Technologies and Expression Analysis (LTEA) Assay for Keratin 19 (KRT19) using HepaRG (AID 2283512)
In short: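 KRT19 transcript levels, measured by Fluidigm qRT-PCR against three housekeeping genes, are fitted for gain or loss of signal relative to DMSO. Human HepaRG cells receive test chemicals (top 100 uM, half-log steps, 0.5% DMSO) for 48 hours.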

[12] = read-out: JUN Transcription Factor, JUN (gene 3725); assay: LTEA_HepaRG_JUN: Life Technologies and Expression Analysis (LTEA) Assay for JUN Transcription Factor using HepaRG (AID 2283513)
In short: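 Differentiated HepaRG cells were exposed to chemicals for 48 h in serum-free induction medium, 8 concentrations from 100 uM in half-log steps, 0.5% DMSO vehicle, in duplicate. JUN mRNA was quantified by TaqMan qRT-PCR, normalized to ACTB, GAPDH, POLR2A.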

[13] = read-out: Lipase C (LIPC), LIPC (gene 3990); assay: LTEA_HepaRG_LIPC: Life Technologies and Expression Analysis (LTEA) Assay for Lipase C (LIPC) using HepaRG (AID 2283514)
In short: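 HepaRG cells, 48 h after plating, treated in duplicate for 48 h in serum-free induction medium over 8 half-log concentrations from 100 uM, 0.5% DMSO. LIPC mRNA by TaqMan qRT-PCR normalized to ACTB/GAPDH/POLR2A; bidirectional fit versus DMSO.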

[14] = read-out: Lipoprotein lipase (LPL), LPL (gene 4023); assay: LTEA_HepaRG_LPL: Life Technologies and Expression Analysis (LTEA) Assay for Lipoprotein lipase (LPL) using HepaRG (AID 2283515)
In short: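 Differentiated HepaRG cells, plated 48 h, then exposed 48 h in serum-free induction medium to 8 concentrations (top 100 uM, half-log steps) in 0.5% DMSO, duplicate. LPL mRNA measured by qRT-PCR, normalized to ACTB, GAPDH and POLR2A.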

[15] = read-out: MicroRNA 122 (MIR122), gene 406906; assay: LTEA_HepaRG_MIR122: Life Technologies and Expression Analysis (LTEA) Assay for MicroRNA 122 (MIR122) using HepaRG (AID 2283516); note: the transcript read is the microRNA miR-122
In short: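 Differentiated human HepaRG cells were exposed 48 h in serum-free induction medium to eight half-log concentrations (top 100 uM, 0.5% DMSO). Transcript level was measured by TaqMan qRT-PCR, normalized to ACTB, GAPDH and POLR2A, and fitted bidirectionally versus DMSO.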

[16] = read-out: matrix metalloproteinase-10 (MMP10), MMP10 (gene 4319); assay: LTEA_HepaRG_MMP10: Life Technologies and Expression Analysis (LTEA) Assay for matrix metalloproteinase-10 (MMP10) using HepaRG (AID 2283517)
In short: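 Differentiated HepaRG cells in serum-free induction medium exposed 48 h in duplicate to 8-point half-log series up to 100 uM in 0.5% DMSO. mRNA quantified by qRT-PCR, normalised to ACTB, GAPDH, POLR2A; bidirectional fit versus DMSO.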

[17] = read-out: Intercellular Adhesion Molecule 1 (ICAM1), ICAM1 (gene 3383); assay: LTEA_HepaRG_ICAM1: Life Technologies and Expression Analysis (LTEA) Assay for Intercellular Adhesion Molecule 1 (ICAM1) using HepaRG (AID 2283507)
In short: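 Readout is qRT-PCR mRNA level, normalized to three housekeeping genes and fitted bidirectionally against 0.5% DMSO vehicle. Human HepaRG cultures received compound for 48 h, top concentration 100 uM with half-log dilutions.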

[18] = read-out: Insulin-like growth factor-binding protein 1 (IGFBP1), IGFBP1 (gene 3484); assay: LTEA_HepaRG_IGFBP1: Life Technologies and Expression Analysis (LTEA) Assay for Insulin-like growth factor-binding protein 1 (IGFBP1) using HepaRG (AID 2283508)
In short: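 Thawed HepaRG cells are plated for 48 h, switched to serum-free induction medium, then dosed in duplicate for another 48 h (100 uM top, half-log steps). Lysates in RLT go to qRT-PCR, and gain or loss of signal is fitted relative to vehicle.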

Sequence of Hypoxia-inducible factor 1-alpha (Homo sapiens) (Q16665 whole entry, looked up): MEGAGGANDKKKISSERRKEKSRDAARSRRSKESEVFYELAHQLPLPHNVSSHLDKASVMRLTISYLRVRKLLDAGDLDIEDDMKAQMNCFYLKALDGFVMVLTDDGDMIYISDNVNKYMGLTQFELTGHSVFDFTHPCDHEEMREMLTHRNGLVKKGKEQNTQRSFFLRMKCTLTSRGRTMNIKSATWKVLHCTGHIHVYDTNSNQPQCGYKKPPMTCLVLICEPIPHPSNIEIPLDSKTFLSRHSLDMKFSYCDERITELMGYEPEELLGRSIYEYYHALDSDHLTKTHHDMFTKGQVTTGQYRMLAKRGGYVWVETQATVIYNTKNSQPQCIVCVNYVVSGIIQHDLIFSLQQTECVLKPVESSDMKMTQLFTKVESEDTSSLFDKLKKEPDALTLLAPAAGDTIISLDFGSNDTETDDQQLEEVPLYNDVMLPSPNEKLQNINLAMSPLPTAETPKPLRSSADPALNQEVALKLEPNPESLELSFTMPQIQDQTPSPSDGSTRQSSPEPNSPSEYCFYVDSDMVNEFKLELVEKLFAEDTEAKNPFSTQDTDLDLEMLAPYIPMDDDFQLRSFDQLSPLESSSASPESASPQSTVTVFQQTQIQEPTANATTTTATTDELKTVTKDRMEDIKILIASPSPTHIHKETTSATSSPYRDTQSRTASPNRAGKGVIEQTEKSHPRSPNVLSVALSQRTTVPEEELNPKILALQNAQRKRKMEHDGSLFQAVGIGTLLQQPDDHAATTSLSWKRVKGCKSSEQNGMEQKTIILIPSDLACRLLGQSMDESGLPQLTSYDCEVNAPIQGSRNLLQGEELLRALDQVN

CCCCCCCCOC(=O)CCCCCCCCC(=O)OCCCCCCCC
outcome [1]: inactive | outcome [2]: inactive | outcome [3]: inactive | outcome [4]: inactive | outcome [5]: inactive | outcome [6]: inactive | outcome (HGF (gene 3082)): inactive | outcome [7]: inactive | outcome [8]: inactive | outcome [9]: inactive | outcome [10]: inactive | outcome [11]: inactive | outcome [12]: inactive | outcome [13]: inactive | outcome [14]: inactive | outcome [15]: inactive | outcome [16]: inactive

C#C[C@]1(O)CC[C@H]2[C@@H]3CCC4=CC(=O)CC[C@@H]4[C@H]3CC[C@@]21C
outcome [1]: inactive | outcome [2]: inactive | outcome [3]: inactive | outcome [4]: inactive | outcome [6]: inactive | outcome [7]: inactive | outcome [17]: inactive | outcome [18]: inactive | outcome [8]: inactive | outcome [9]: inactive | outcome [10]: inactive | outcome [11]: inactive | outcome [12]: inactive | outcome [13]: inactive | outcome [14]: inactive | outcome [15]: inactive | outcome [16]: inactive

CN1CCC[C@H]1c1cccnc1
outcome [1]: inactive | outcome [2]: inactive | outcome [3]: inactive | outcome [4]: inactive | outcome [6]: inactive | outcome (HGF (gene 3082)): inactive | outcome [7]: inactive | outcome [17]: inactive | outcome [18]: inactive | outcome [8]: inactive | outcome [9]: inactive | outcome [10]: inactive | outcome [11]: inactive | outcome [12]: inactive | outcome [13]: inactive | outcome [14]: inactive | outcome [15]: inactive | outcome [16]: inactive

CCC(C)(C)C1CCC(O)CC1 (stereo not given)
outcome [1]: inactive | outcome [2]: inactive | outcome [3]: inactive | outcome [4]: inactive | outcome [6]: inactive | outcome (HGF (gene 3082)): inactive | outcome [7]: inactive | outcome [18]: inactive | outcome [8]: inactive | outcome [9]: inactive | outcome [10]: inactive | outcome [11]: inactive | outcome [12]: inactive | outcome [13]: inactive | outcome [14]: inactive | outcome [15]: inactive | outcome [16]: inactive

c1ccc2c(c1)ccc1ccccc12
outcome [1]: inactive | outcome [2]: inactive | outcome [3]: inactive | outcome [4]: inactive | outcome [6]: inactive | outcome (HGF (gene 3082)): inactive | outcome [7]: inactive | outcome [18]: inactive | outcome [8]: inactive | outcome [9]: inactive | outcome [10]: inactive | outcome [11]: inactive | outcome [12]: inactive | outcome [13]: inactive | outcome [14]: inactive | outcome [15]: inactive | outcome [16]: inactive

c1ccc2cc3c(ccc4ccccc43)cc2c1
AC50 [1]: 15.5 µM (active) | AC50 [2]: 38.8 µM (active) | outcome [3]: inactive | outcome [4]: inactive | AC50 [6]: 19.7 µM (active) | outcome (HGF (gene 3082)): inactive | AC50 [7]: 20.1 µM (active) | AC50 [18]: 8.36 µM (active) | outcome [8]: inactive | AC50 [9]: 9.75 µM (active) | outcome [10]: inactive | AC50 [11]: 5.58 µM (active) | outcome [12]: inactive | AC50 [13]: 12.7 µM (active) | AC50 [14]: 7.72 µM (active) | AC50 [15]: 15 µM (active) | outcome [16]: inactive

CCCCCCCCCCCCc1ccccc1S(=O)(=O)O
outcome [1]: inactive | AC50 [2]: 50 µM (active) | outcome [3]: inactive | AC50 [4]: 13 µM (active) | AC50 [6]: 83.1 µM (active) | outcome (HGF (gene 3082)): inactive | AC50 [7]: 38.9 µM (active) | AC50 [18]: 76.8 µM (active) | AC50 [8]: 79.6 µM (active) | AC50 [9]: 83 µM (active) | outcome [10]: inactive | outcome [11]: inactive | AC50 [12]: 34.7 µM (active) | AC50 [13]: 72 µM (active) | AC50 [14]: 11.7 µM (active) | AC50 [15]: 80.6 µM (active) | AC50 [16]: 82.8 µM (active)
